# High-throughput results from PubChem BioAssay.
# A549 tox: counter-screen for Nrf2 inhibitors: cytotoxicity in A549 cells. A549 ARE-Fluc cells, CellTiter-Fluor viability, 18-24 h. Potency, µM (series often up to 46 µM), inactives show at the top dose activity change, negative = cytotoxicity, most hits filed as inhibitors. hit rate 0.16% among 390,000; also: % is scaled to controls: 0 for no effect and ±100 for the full control effect
#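 A549 ARE-Fluc cells in 5% FBS OPTI-MEM, 5000 cells/well, rested 2 h then exposed to compounds in concentration-response for 18-24 h at 37 °C. Viability by CellTiter-Fluor fluorescence (Ex 405/Em 525) after 30 min; luciferase luminescence (BugLite, 15 min, RT) read afterwards.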
# Nrf2 activator: activates Nrf2 signaling; AID 624171; Potency, µM (titrated, usually from 46.1 µM), for inactives: at the highest dose activation, usual class: activators; AREc32 ARE-luciferase reporter (MCF7-derived line), luminescence, 24 h; hit rate 0.31% among 410,000; also: % of control where 0% means no effect; nearly all actives have a fitted effect of over 65% in size
#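 AREc32 cells carrying an ARE-driven firefly luciferase reporter were seeded at 1000 cells/well in OPTI-MEM with 5% FBS, then exposed to compound for 24 hr at 37 deg C. Luminescence was read with Steady-Glo after 30 min at RT.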
# ELG1 repair inh: inhibitors of ELG1-dependent DNA repair in HEK293T cells | AID 504467 | Potency, µM (series often up to 46.1 µM), inactives show at the top dose activity change, negative = inhibition, actives largely listed as inhibitors | HEK293T ELG1-luciferase reporter, luminescence, 16 h; DNA damage induced by 5-fluorouridine | hit rate 2.3% among 330,000; also: % is scaled to controls: 0 for no effect and ±100 for the full control effect; nearly all actives have a fitted effect of over 55% in size
#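 In this reporter screen, reduction of luminescence relative to DMSO vehicle indicated activity. Compounds and 5-fluorouridine were added together to 2,000 cells per well, incubated for 16 hr at 37 °C, then developed with ONE-Glo.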
# Nrf2 block: blocks Nrf2 signaling. A549 ARE-Fluc reporter, luciferase luminescence, 18-24 h. Potency, µM (doses to about 46 µM), without a hit: at the highest dose activity change, negative = inhibition, hits mostly inhibitors. hit rate 2.1% among 360,000; also: % is scaled to controls: 0 for no effect and ±100 for the full control effect; nearly all actives have a fitted effect of over 60% in size
#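 Quantitative HTS in A549 cells stably bearing an antioxidant response element-firefly luciferase construct. Inhibition of Nrf2-driven transcription was scored by luminescence after 18-24 h of compound exposure at 37 °C.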
# * marks the source's active call; other numbers are inactive results; u = inconclusive; x = not tested or not shown; [ ] = another dose, or the depositor's remark. Hits are enriched below; roughly 3.7% of the tested compounds scored in any of these assays. Calls follow the shape of the dose curve; as a rule, active = well fitted curve in the direction sought with a large enough effect; inconclusive = small, poorly fitted or top-dose-only effect, or another doubt; inactive = no such curve, though single readings can be large; an effect the other way counts as inactive or inconclusive. Potency is read from the fitted curve at half-maximal effect.
SMILES,A549 tox,Nrf2 activator,ELG1 repair inh,Nrf2 block
COc1ccc(/C=N/NC(=O)c2cccnc2)cc1CSc1nc2ccccc2s1,-9%,9%,7.3µM*,14%
COc1ccc(NC(=O)c2ccc(Cl)c(S(=O)(=O)NCC3CCCO3)c2)c(OC)c1 (stereo not drawn),-22%,-1%,-10%,u
CCc1ccc2[nH]c3nc(SCC(=O)NCC4CCCO4)nnc3c2c1 (stereo not drawn),-11%,0%,-28%,u
COc1nc(N/N=C/c2cc3c(cc2Br)OCO3)nc(N2CCOCC2)n1,13%,2%,u,16µM*
CCOC(=O)/C(C#N)=C/c1cn(CCOc2ccc(OC)cc2)c2ccccc12,-4%,6%,12µM*,-2%
COC(c1ccc(Cl)cc1)(c1ccc(Cl)cc1)C(Oc1nc(C)cc(C)n1)C(=O)O (stereo not drawn),-24%,0%,19%,u
Cc1ccccc1N1CCN(c2ncnc3c2cnn3Cc2ccc(Cl)cc2)CC1,-6%,8%,u,18µM*
O=C(Nc1ccc(CN2CCOCC2)cc1)c1ccc(Cl)cc1,-18%,4%,u,u
CCn1nc(C)c(CNC(=O)c2cc(COc3ccc(C)nc3)on2)c1C,-3%,0%,-25%,23µM*
CCC(COC(=O)c1ccccc1)Oc1cc(NCc2ccccc2)c2ncn(C(C)C)c2c1 (stereo not drawn),16µM*,-5%,u,23µM*
COCCNC(=S)N1CCN(c2nc(-c3ccc(Cl)cc3)cs2)CC1,6%,4%,-21%,u
COc1ccc(NC(=O)COc2ccc(N(C)S(=O)(=O)c3ccc(Cl)cc3)cc2)cc1,-16%,-1%,u,13µM*
COc1cccc(C(O)c2ncc(-c3ccccc3)[nH]2)c1 (stereo not drawn),x,1%,x,x
COc1ccccc1N1CCN(C(=O)CSc2nc3ccccc3nc2N2CCCCC2)CC1,1%,0%,16µM*,-28%
CCOc1ccccc1NC(=O)c1c(NC(=O)c2cccc(C)c2)sc2c1CCCC2,-1%,-1%,x,7%
COc1ccc(C(=O)CSc2nnc(CNC(=O)c3ccccc3)o2)cc1,-2%,-1%,-7%,3%
Cc1ccccc1OCC(=O)N1N=C(c2cccnc2)CC1(O)C(F)(F)F (stereo not drawn),0%,0%,-17%,-17%
CCc1cccc(NC(=O)c2ccc(CN3C(=O)C(C)=C(c4ccc(OC)cc4)S3(=O)=O)cc2)c1,5%,0%,x,u
CC(C)Nc1cccc(S(=O)(=O)N2CCCN(S(=O)(=O)c3ccc4c(c3)OCCO4)CC2)c1,-3%,x,x,u
CCn1c(SCC(=O)c2cccs2)nnc1-c1cccs1,0%,22µM*,u,u
CCCCSc1nnc2c(n1)OC(c1ccc(Br)s1)Nc1ccccc1-2 (stereo not drawn),-1%,6%,x,15%
CCN(C(=O)CCc1nc(-c2ccc(OC)cc2)no1)c1cc(OC)ccc1OC,-1%,0%,16µM*,x
COC(=O)N/N=C/c1c(C)c(C(=O)c2ccc(F)cc2)n2ccccc12,u,4%,23µM*,u
CC(OC(=O)CNC(=O)c1cccs1)C(=O)Nc1ccc(S(N)(=O)=O)cc1 (stereo not drawn),6%,0%,22%,-3%
COc1cccc(C(=O)Nc2ccc3nc(SCC(=O)N4CCc5ccccc54)sc3c2)c1,-1%,6%,x,21%
SMILES,A549 tox,Nrf2 activator,ELG1 repair inh,Nrf2 block
CCC(CO)Oc1cc(NCc2ccccc2C(F)(F)F)c2ncn(C(C)C)c2c1 (stereo not drawn),u,-2%,23µM*,u
COc1ccc(C(NC(=O)C2CCN(Cc3ccc(Oc4ccccc4)cc3)CC2)c2ccccn2)cc1 (stereo not drawn),x,0%[9.22 µM],x,x
CCOc1cc(Cl)c(S(=O)(=O)NCCCn2ccnc2)cc1Cl,-9%,0%,u,16µM*
O=C(Nc1cc(Cl)ccc1O)c1cc(-c2ccco2)on1,-4%,6.3µM*,u,-12%
Nc1nc(NCCCN2CCOCC2)nc(NCc2ccccc2)c1[N+](=O)[O-],1%,3%,-4%,-18%
CC(C)CC(=O)N1CCC(N(CCc2ccccc2)Cc2ccccc2)CC1,-6%,0%,-30%,u
COc1ccc(C(=O)Nc2nc(-c3ccc([N+](=O)[O-])cc3)c(-c3ccccc3)s2)cc1,-29%,0%,x,13µM*
Cc1cc(C)c(S(=O)(=O)c2ccccc2)c(OC(=O)c2c(Cl)cc(Cl)cc2Cl)n1,u,3%,3%,16µM*
O=C(Nc1ccc(N2CCN(C(=O)c3ccco3)CC2)c(Cl)c1)c1cc2ccccc2o1,u,0%,5.2µM*,18µM*
CC(C)C[C@H](NC(=O)c1nc[nH]c1C(=O)NCCCCCNC(=O)OC(C)(C)C)C(=O)OC(C)(C)C,u,0%,u,u
CN(C)c1ccc(C=c2c3cc([N+](=O)[O-])ccc3n3c2cc(-c2ccccc2)[n+]3C)cc1,u,-4%,x,8.2µM*
Cc1nn(C)c(C(=O)Nc2ccn(Cc3c(F)c(F)cc(F)c3F)n2)c1[N+](=O)[O-],8%,0%,-19%,-4%
CC(=O)N/C(=C\c1ccccc1)C(=O)OCC(=O)N(C)C1CCS(=O)(=O)C1 (stereo not drawn),0%,0%,14%,6%
Cc1cc(-c2ccc(Br)cc2)n[nH]1,-2%,0%,u,25%
CC1=C(C(=O)Nc2cccc(Cl)c2C)C2(CCCCCC2)OC1=O,11%,0%,x,u
Cc1[nH]nc2c1-c1nc3ccccc3nc1C(C)(C)C2,15µM*,0%,9.2µM*,15µM*
O=C(CSc1nc2c([nH]c3ccccc32)c(=O)n1-c1ccc(Cl)cc1)N1CCCCCC1,u,0%,x,x
CSc1ccccc1OCc1cc(C(=O)N2CCC[C@H]2C(N)=O)no1,-5%,-1%,-10%,10%
Cc1cc(C)nc(NC(=O)CSc2nc3ccccc3o2)n1,-12%,-1%,u,u
COc1ccc(C2=NOC(Cn3nc(-c4ccccc4)cc3C(=O)NCc3cccs3)C2)cc1 (stereo not drawn),-1%,-1%,12µM*,u
COc1ccc(C(=O)C(CN2CCCC2)c2ccccc2)cc1 (stereo not drawn),-6%,u,16µM*,-13%
Cc1ccc(C(=O)N2CCN(CCNC(=O)C(=O)Nc3ccc(Cl)cc3)CC2)cc1,-16%,0%,u,8%
O=S(=O)(c1ccccc1)N1CCN(c2nc(C3CC3)nc3ccccc23)CC1,5%,x,x,-10%
NNc1nnc2c3cc(F)ccc3n(Cc3ccccc3)c2n1,-21%,0%,9.2µM*,u
Cc1ccc(S(=O)(=O)NCc2ccc(N3CCN(C(=O)OC(C)(C)C)CC3)cc2)cc1,-10%,0%,-12%,26µM*
C=CCn1c(SCc2ccc(C(=O)Nc3nccs3)cc2)nnc1-c1ccc(C)c(Cl)c1,-18%,1%,u,21µM*
Cc1ccc(S(=O)(=O)N(CC(=O)N2CCC(C)CC2)Cc2ccccc2F)cc1,-20%,0%,-3%,u
COc1cccc(C(=O)N/N=C/C(Br)=C/c2ccccc2)c1,-2%,u,5%,12%
NC(=O)c1cc(S(=O)(=O)N2CCCC2)ccc1OCCOc1ccccc1,6%,0%,-27%,22%
O=C(COC(=O)c1ccco1)Nc1cccc(S(=O)(=O)N2CCOCC2)c1,x,-1%,x,x
